# Source: PubChem BioAssay AID1835 (Johns Hopkins Ion Channel Center, 2009)
# Out of some 2,400 compounds screened, about 750 (31%) were called active. The list shows a part of the results. Values without a mark were called inactive.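 The calls were made as follows: active = median signal gain over dofetilide-blocked control wells reaching their mean plus 3 SD, so readout 1 at least 0; inactive = the rest.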
# Target: Voltage-gated inwardly rectifying potassium channel KCNH2 (Homo sapiens) (UniProt Q12809)
# Test: hERG protection against dofetilide inhibition, confirmation, cell-based, thallium flux, duplicate retest, dofetilide IC70 (AID 1835)
# Conditions: hERG cell line, FluxOR thallium flux, dofetilide-blocked; at 10 µM; stronger effect = higher value
# Sequence of Voltage-gated inwardly rectifying potassium channel KCNH2 (Homo sapiens) (Q12809 whole entry, looked up): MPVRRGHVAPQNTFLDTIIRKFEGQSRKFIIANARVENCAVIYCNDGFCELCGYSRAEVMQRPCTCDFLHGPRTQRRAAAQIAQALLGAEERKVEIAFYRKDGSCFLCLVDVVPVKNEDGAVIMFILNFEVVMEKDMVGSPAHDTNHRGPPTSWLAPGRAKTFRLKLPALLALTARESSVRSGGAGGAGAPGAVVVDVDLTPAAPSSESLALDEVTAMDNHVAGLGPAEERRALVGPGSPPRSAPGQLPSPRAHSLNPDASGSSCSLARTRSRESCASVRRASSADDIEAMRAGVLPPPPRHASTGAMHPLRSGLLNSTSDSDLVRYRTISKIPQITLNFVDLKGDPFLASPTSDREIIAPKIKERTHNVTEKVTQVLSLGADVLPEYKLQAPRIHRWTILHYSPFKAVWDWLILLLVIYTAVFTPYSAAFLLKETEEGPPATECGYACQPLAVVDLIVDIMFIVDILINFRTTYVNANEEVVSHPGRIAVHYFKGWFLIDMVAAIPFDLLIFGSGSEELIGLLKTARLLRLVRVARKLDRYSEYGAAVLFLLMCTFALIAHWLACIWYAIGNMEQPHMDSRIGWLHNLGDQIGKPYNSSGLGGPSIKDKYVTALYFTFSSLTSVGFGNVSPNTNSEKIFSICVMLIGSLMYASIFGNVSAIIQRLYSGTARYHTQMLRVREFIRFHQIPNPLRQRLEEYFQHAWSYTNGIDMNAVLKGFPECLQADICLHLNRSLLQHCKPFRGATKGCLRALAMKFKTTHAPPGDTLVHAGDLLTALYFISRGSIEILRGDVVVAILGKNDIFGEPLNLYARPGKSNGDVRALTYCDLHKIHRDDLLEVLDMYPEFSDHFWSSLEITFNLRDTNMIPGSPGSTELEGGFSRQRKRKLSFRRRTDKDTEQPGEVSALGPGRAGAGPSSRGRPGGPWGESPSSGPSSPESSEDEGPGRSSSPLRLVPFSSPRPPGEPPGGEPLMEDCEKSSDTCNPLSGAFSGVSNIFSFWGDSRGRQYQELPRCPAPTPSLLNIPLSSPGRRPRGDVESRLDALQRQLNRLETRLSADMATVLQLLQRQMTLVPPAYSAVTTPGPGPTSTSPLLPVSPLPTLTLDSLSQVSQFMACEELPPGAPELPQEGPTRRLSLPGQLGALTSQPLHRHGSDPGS
row,Compound,"activity increase over dofetilide control, less the hit threshold"
1,O=S(=O)(c1ccc(F)cc1)N1CCN(c2ccc(F)cc2)CC1,-15%
2,Fc1ccccc1-c1n[nH]c(=S)n1C1CC1,-4%
3,COc1ccc(C(=O)NN/C(C)=C/C(=O)c2ccccc2)cc1,-26%
4,CC(C)(C)NC(=O)C(=O)NNC(=O)COc1ccccc1,-4%
5,Nc1nc2n(n1)C1(CCCCC1)C1=C(CCCC1)N2,-26%
6,CCc1nc(C)ccc1OCC(=O)N1CCc2c([nH]c3ccccc23)C1c1ccccn1 (stereo unspecified),-24%
7,CC(/C=C1\SC(=S)N(NS(=O)(=O)c2ccccc2)C1=O)=C\c1ccccc1,15% (active)
8,Cc1cc(C(=O)Nc2cccc3ccccc23)c(C)o1,-12%
9,S=c1[nH]nc(-c2ccccn2)n1/N=C/c1ccc(-c2ccccc2Br)o1,-16%
10,O=c1c2ccccc2[nH]c(=S)n1C1CCCCC1,2% (active)
11,Fc1ccc(NC(=S)Nc2nccs2)cc1,0%
12,COc1ccc(C)cc1NC(=O)Nc1ccc(C(=O)N2CCCC2)cc1,-5%
13,O=C(Nc1ccc(Cl)cc1Cl)c1n[nH]c(Cn2cncn2)n1,-1%
14,COc1ccc(N2C(=O)/C(=C/c3cccs3)NC2=S)cc1,-21%
15,S=c1[nH]c2ccccc2c2ccccc12,-3%
16,O=C(O)c1ccccc1NC(=O)c1cc2ccccc2oc1=O,10% (active)
17,COC(=O)c1ccc(Cn2cnc3c(cnn3-c3ccc(Cl)cc3)c2=O)o1,-2%
18,Cc1cc(=S)[nH]c2c(C)cccc12,5% (active)
19,C=CCn1c(=S)[nH]c2scc(-c3ccc(C)o3)c2c1=O,72% (active)
20,CCOc1ccc(C(C)NC(=S)NC2CCCCC2)cc1 (stereo unspecified),-9%
21,CC(C)[C@H](NC(=O)OC(C)(C)C)C(=O)NCC1CCC(C(=O)N[C@@H](Cc2ccccc2)C(=O)O)CC1 (stereo partly specified),-5%
22,S=c1nc[nH]c2c1sc1nc(-c3ccccc3)c3c(c12)CCCC3,80% (active)

row,Compound,"activity increase over dofetilide control, less the hit threshold"
1,O=C1CC(N2CCN(c3ccccc3Cl)CC2)C(=O)N1c1ccc(F)cc1 (stereo unspecified),-10%
2,CCOP(=O)(OCC)C(NC(=O)c1ccc(OC)c(OC)c1)c1ccccc1 (stereo unspecified),-14%
3,COc1ccc(-c2oc3ccccc3c(=O)c2OC(C)=O)cc1,7% (active)
4,Cc1cc(Cl)c(S(=O)(=O)N2CCSCC2)cc1OCC(=O)NC1CCCCC1,-8%
5,COc1cc(S(=O)(=O)NCC2COCCO2)ccc1-n1cnnn1 (stereo unspecified),-17%
6,CC1CCC(N2CCN(C(=O)c3ccccc3F)CC2)CC1 (stereo unspecified),-6%
7,Cc1cc(NC(C)C)n2c(nc3ccccc32)c1C#N,-18%
8,CCN(CC)CCCN1C(=O)c2oc3ccccc3c(=O)c2C1c1cccs1 (stereo unspecified),28% (active)
9,Cc1cc(NC(=O)CSc2nc(C3CC3)nc3sc(C)c(C)c23)no1,26% (active)
10,CC(Oc1ccc(Cl)cc1)/C(N)=N/O (stereo unspecified),-20%
11,Cc1ccc(C(=O)NNc2cc(N3CCCC3)nc(N3CCCC3)n2)cc1,-6%
12,CC(C)(C)c1cc(-c2n[nH]c(=S)n2-c2ccccc2F)n[nH]1,7% (active)
13,CC(C)CC(=O)Nc1ccc2c3c(cccc13)CC2,-3%
14,CCCSc1cc(NCCOC(C)=O)c([N+](=O)[O-])c2nonc12,-13%
15,Cc1nnc(SCC(=O)Nc2nccs2)n1N,-22%
16,CCCCOC(=O)c1ccc(NC(=S)NC(=O)c2c(Cl)cnn2C)cc1,-11%
17,COC(=O)c1ccc(-n2c(C)nc(=O)c(-c3ccccc3)c2C)cc1,-13%
18,CC1CCN(C(=S)NC(=O)c2ccc(C(C)(C)C)cc2)CC1,22% (active)
19,Cc1cc(C(=O)CCC(=O)NC(C)c2ccc(S(N)(=O)=O)cc2)c(C)s1 (stereo unspecified),-15%
20,O=C(O)c1cc(/C=N\O)ccc1OCc1ccccc1,-9%
21,C=CCc1cc(Cl)ccc1OCCOCCN(C)C,-19%
22,Cc1cccnc1NC(=O)c1csnn1,-3%

row,Compound,"activity increase over dofetilide control, less the hit threshold"
1,O=[N+]([O-])c1ccc(CSc2nnc(SCc3ccc(Cl)cc3)s2)cc1,0%
2,O=C(COC(=O)c1cccs1)NCCN1C(=O)CSC1=O,-9%
3,O=C(NC(=S)N(CCc1ccccc1)CCc1ccccc1)c1ccco1,53% (active)
4,O=C(NC(=S)N1CCN(c2ccccc2)CC1)c1ccccc1,16% (active)
5,CCN1C(=O)C2(/C(=C(\O)c3ccc4c(c3)OCCO4)C(=O)C(=O)N2CCCOC)c2ccccc21 (stereo unspecified),-11%
6,N#Cc1cc(-c2ccccc2)nnc1Oc1ccccc1,-1%
7,CSc1nc(C)c2c(n1)N(c1ccc(C(C)C)cc1)CC2,-9%
8,CCOc1ccc(NC(=O)CN(C)C(=O)c2c(-c3c(F)cccc3Cl)noc2C)cc1OCC,-7%
9,CC1CCc2c(sc3[nH]c(=S)n(C)c(=O)c23)C1 (stereo unspecified),82% (active)
10,CNC(=O)NC(=O)C(C)N1CCN(C/C=C/c2ccccc2)CC1 (stereo unspecified),-16%
11,COc1ccc(C(=O)CC(=O)C(=O)Nc2ccc(Cl)cc2)cc1,9% (active)
12,Cc1c(OC(C)C(=O)NCCN2CCOCC2)ccc2c3c(c(=O)oc12)CCC3 (stereo unspecified),3% (active)
13,CCc1ccc(C(=O)NNC(=O)c2ccc(=O)n(C)n2)cc1,-5%
14,Cc1[nH]n(-c2ccc(Cl)cc2)c(=O)c1/C=N/c1nnc(-c2ccccc2)s1,106% (active)
15,CC1=NN(C(=O)c2cc(C)nn2C)C(O)(C(F)(F)F)C1 (stereo unspecified),-14%
16,O=C1C(=Cc2cccn2-c2ccc(O)cc2)C(=O)c2ccccc21,-18%
17,CCCCc1c(O)nc(SCC(=O)N2CCOCC2)[nH]c1=O,-10%
18,Cc1cc(C(=O)NNC(=O)c2cccs2)nn1C(C)(C)C,-1%
19,O=c1c2cc(Cl)ccc2nc(-c2ccc(Cl)c(Cl)c2)n1O,124% (active)
20,CC(=O)C1C(=O)c2c(cccc2[N+](=O)[O-])C1=Nc1ccccc1C (stereo unspecified),-20%
21,FC(F)(F)c1cnc2c(c1)[nH]c(=S)n2-c1ccc(Cl)cc1,21% (active)
22,CC(=O)NC(CSC(CC(=O)c1ccco1)c1ccc(C)cc1)C(=O)O (stereo unspecified),-15%
